Laboratory results as given in PubChem BioAssay AID449762 (Southern Research Specialized Biocontainment Screening …, 2010).
About 1,900 (0.58%) of roughly 330,000 compounds were called active. Another 4% or so got no clear call; they are omitted. Only a sample is shown. Entries with a potency or affinity are not part of this list. Values without a mark were called inactive. Rule as the data show it: inconclusive = inhibition above about 70% without an active follow-up result; inactive = below that.

Assay: M. tuberculosis growth inhibition, HTS (AID 449762);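 also: bacterial growth assessed after seven days of incubation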
Details: M. tuberculosis H37Rv growth inhibition, 7H9 media; at 25 µM; stronger effect = higher value

Row | Compound | inhibition [%]
1 | COC(=O)c1ccc(COC(=O)c2ccc(CO)cc2)o1 | 9.22
2 | CCOc1cc(C(N)=O)cc(Br)c1OC | -2.81
3 | CC(C)COC(=O)NCCCOC(=O)Nc1ccccc1 | 2.06
4 | Cc1ccc(C)c(NC(=O)CCc2c(C)nn(-c3ccc(N4CCCCC4)nn3)c2C)c1 | -0.31
5 | COc1ccccc1CNC(=O)CSc1nc(C)cs1 | -6.19
6 | CN(CCOc1ccc(Cl)cc1)C(=O)CN1C(=O)NC2(CCCC2)C1=O | -10.9
7 | Fc1ccc(OCCOCCN2CCNCC2)cc1 | -3.98
8 | COc1ccc(C[C@H]2CN3C(=NC[C@@H]3C)N2CCNC(=O)CCC2CCCCC2)cc1 | -0.84
9 | COc1ccc(C[C@H]2CN3C(=NC[C@H]3C)N2CCNC(=O)CCC2CCCCC2)cc1 | 2.73
10 | O=C1C(Cc2ccccc2)Nc2ncnc(N3CCN(c4ccccc4)CC3)c2N1Cc1ccc(Br)cc1 (configuration not stated) | 0.68
11 | COc1ccc(C2CC(=O)C3=C(C2)Nc2ccccc2N(C(C)=O)C3c2ccco2)cc1 (configuration not stated) | -14
12 | O=C(c1ccc(F)cc1)C(CN1CCOCC1)c1ccccc1 (configuration not stated) | 3.13
13 | CC(CN1CCOCC1)C(=O)c1ccccc1 (configuration not stated) | 3.78
14 | COc1ccc(C(NC(=O)c2cccc(F)c2)c2ccccc2)cc1 (configuration not stated) | -16.4
15 | C=CCn1cnc2c(nnn2-c2cc(C)cc(C)c2)c1=O | 7.46
16 | Cc1ccc(C(=O)NN(CCC(=O)NC(C)(C)C)C2=NS(=O)(=O)c3ccccc32)cc1 | 3.72
17 | O=C(O)c1ccc(Cl)c(S(=O)(=O)N(Cc2ccccc2)c2ccccc2)c1 | -3.72
18 | CC1(C)CC(NC(=O)c2cccc(S(=O)(=O)N(Cc3ccccc3)c3ccccc3)c2)CC(C)(C)N1 | -5.74
19 | Cc1nn(CCCC(=O)N2CCN(c3ccc(F)cc3)CC2)c(C)c1[N+](=O)[O-] | 2.18
20 | CCC(C)(C)c1ccc(OCC(=O)N(C)C)c(C(C)(C)CC)c1 | -12.9
21 | Cc1cc[n+](CC[n+]2ccc(C)cc2)cc1 | -0.82
22 | CCc1ccc(C(=O)Nc2ccc3nc(C)ccc3c2)cc1 | 0.01
23 | CCc1nc2ccccc2c(C(=O)Nc2cccc(C)c2)c1C | 7.7

Row | Compound | inhibition [%]
24 | CCc1nc2ccccc2c(C(=O)Nc2ccc(C)cc2)c1C | 4.44
25 | CCOC(=O)C1CCCN(CC(O)COc2cccc(C)c2)C1 (configuration not stated) | -3.72
26 | COc1ccccc1C(=O)N/C(=C\c1ccccc1)C(=O)NC(Cc1ccccc1)C(=O)O (configuration not stated) | -6.9
27 | Cc1ccc(NC(=O)CSCC(=O)N=c2sccn2C)cc1 | -9.96
28 | Cc1nc2c(c(=O)c3ccccc3n2C)c(=O)n1C1CCCCCC1 | -2.45
29 | CCc1nc2c(c(=O)c3ccccc3n2C)c(=O)n1C1CCCCCC1 | 6.04
30 | COc1ccc(OC)c(S(=O)(=O)N2CCCCC2C(=O)O)c1 (configuration not stated) | -12.8
31 | COc1ccccc1OCCCCN1CCN(c2ccccc2OC)CC1 | -3.03
32 | COc1ccccc1N1CCN(CCCCOc2c(OC)cccc2OC)CC1 | 4.13
33 | CN(C)c1cccc2c1c(NC(=O)c1ccc(F)cc1)nn2C | -5.17
34 | Cc1nc2c(c(=O)[nH]1)C(c1ccc([N+](=O)[O-])cc1)c1c(c3ccccc3oc1=O)O2 (configuration not stated) | 4.87
35 | O=S(=O)(NC1CC(NS(=O)(=O)OCC(Cl)(Cl)Cl)C2CCCCC12)OCC(Cl)(Cl)Cl (configuration not stated) | 4.68
36 | CCC1Oc2ccc(C)cc2N(CC(=O)N2CCCC2)C1=O (configuration not stated) | 9.77
37 | CC1(C)Oc2ccc3ccc(=O)oc3c2/C(=C/O)C1=O | 2.64
38 | COC1=Cc2c(ccc3ccc(=O)oc23)OC1(C)C | 1.79
39 | O=C(OCc1nnc(-c2ccc(Cl)cc2)o1)C12CC3CC(CC(O)(C3)C1)C2 | 7.22
40 | CCOC(=O)c1cc(C(=O)NC(C)c2ccccc2)c(C)[nH]c1=O (configuration not stated) | -4.64
41 | CCOC(=O)c1nnc(-c2ccccc2)nc1Sc1c(Cl)cccc1Cl | 4.17
42 | CCOC(=O)c1nnc(-c2ccc(C)cc2)nc1Sc1ccccc1Cl | 13.5
43 | CCOC(=O)c1c(NCc2ccccc2)n[nH]c1C | -5.08
44 | CCOC(=O)c1nnc(-c2ccccc2)nc1NC | -30.8
45 | O=C(CCN1C(=O)/C(=C\c2ccccc2Cl)SC1=S)Nc1cccnc1 | 2.83
46 | CC(=O)C1C2c3ccccc3OC1(C)N=c1s/c(=C/c3cn(C)nc3C)c(=O)n12 (configuration not stated) | 1.62

Row | Compound | inhibition [%]
47 | COC(=O)C1C2c3ccccc3OC1(C)N=c1s/c(=C/c3cn(C)nc3C)c(=O)n12 (configuration not stated) | -3.81
48 | COc1ccc(-c2cc3ccccc3oc2=O)cc1NC(=O)c1ccc(Br)o1 | -2.95
49 | COc1ccc(-c2cc3ccccc3oc2=O)cc1NC(=O)c1cccnc1 | 4.8
50 | Cn1c(-c2nonc2N)nc2ccccc21 | 0.49
51 | COc1ccccc1C(c1c(N)n(C)c(=O)n(C)c1=O)C(C)[N+](=O)[O-] (configuration not stated) | 43.9
52 | CC(C(c1cccs1)c1c(N)n(C)c(=O)n(C)c1=O)[N+](=O)[O-] (configuration not stated) | -8.45
53 | O=C(CSCc1cc(=O)n2nc(C3CC3)sc2n1)Nc1ccc(F)cc1 | -2.05
54 | CC(C)(C)OC(=O)N1CCC(NC(=O)c2[nH]cnc2C(=O)N[C@@H](Cc2ccccc2)C(=O)OCc2ccccc2)CC1 | -4.13
55 | C[C@H](NC(=O)c1nc[nH]c1C(=O)NC1CCN(C(=O)OC(C)(C)C)CC1)C(=O)OCc1ccccc1 | -4.49
56 | Cc1ccc(NC2CCCN(C(=O)c3cccc4nccnc34)C2)cc1C (configuration not stated) | -9.4
57 | NS(=O)(=O)c1ccc(-c2ccc(C=NC3CCS(=O)(=O)C3)o2)cc1 (configuration not stated) | -12
58 | NS(=O)(=O)c1ccc(-c2ccc(/C=C3\SC(=S)N(C4CCS(=O)(=O)C4)C3=O)o2)cc1 (configuration not stated) | 0.18
59 | O=C(CCc1nc2ccccc2c(=O)[nH]1)N1CCN(S(=O)(=O)c2cccc(F)c2)CC1 | -17.1
60 | NC(=O)NC(CC(=O)NCCCc1ccccc1)c1ccc(Cl)cc1 (configuration not stated) | 5.17
61 | CS(=O)(=O)c1ccc(C(=O)Nc2cc(S(C)(=O)=O)ccc2Cl)cc1 | 2.11
62 | COc1ccccc1C1C=C(c2ccc(C)cc2)Nc2nnnn21 (configuration not stated) | -0.45
63 | COc1ccc(OC)c(C2C=C(c3ccc(C)c(C)c3)Nc3nnnn32)c1 (configuration not stated) | 4.57
64 | COC(=O)C(C)(C)ONC(=O)Nc1ccc(C)cc1 | 0.62
65 | COc1ccc(Cl)cc1N(CC(=O)NC(C)(C)C)S(=O)(=O)c1ccc(C)c([N+](=O)[O-])c1 | -3.67
66 | CCC(CC)C(=O)Nc1nnc(SCC(=O)N2CCN(c3ccccc3OC)CC2)s1 | 4.18
67 | Cc1ccc(C(=O)Nc2ccccc2Sc2ccccc2)cc1 | 9.64
68 | Cc1ccc(C(=O)CC(=O)c2ccccc2)cc1 | 61.8
69 | COc1ccc(C)cc1NC(=O)c1ccc(NC(=O)CC2SC(N3CCCC3)=NC2=O)cc1 (configuration not stated) | 1.94

Row | Compound | inhibition [%]
70 | CCN(CC)CC1C(=O)N(c2ccc(OC)cc2)C1c1ccccc1 (configuration not stated) | -4.16
71 | COCCn1c(=O)[nH]c2cc(C(=O)N3CCN(c4ccccc4)CC3)ccc2c1=O | 5.58
72 | COc1ccccc1CNC(=O)/C=C/c1ccc(Br)o1 | 3.6
73 | Cc1cc(/C=N/O)c(C)n1-c1ccccc1 | -2.51
74 | CN(C)c1ccc(/C=C/c2ccc3ccccc3[n+]2C)cc1 | 66.1
75 | CC(C)[C@H](NC(=O)c1cc2cc(Cl)ccc2n1C)C(=O)N[C@@H](C(=O)O)c1ccccc1 | -9.63
76 | CCc1ccc(/C=C2/Sc3ccccc3N(CC(=O)NCCCN3CCOCC3)C2=O)cc1 | 38.4
77 | CC(C)(C)c1cc(-c2nc(N)nc(N)n2)cc(C(C)(C)C)c1 | 9.97
78 | CC(C)(C)c1ccc(-c2nc(N)nc(N)n2)cc1 | -3.01
79 | CCOC(=O)C1CCCc2c1[nH]c1c(C(=O)O)cccc21 (configuration not stated) | 9.6
80 | NC(=O)c1cccc2c3c([nH]c12)CCCC3 | -3.75
81 | CCOc1ccc(CCNC(=O)C2=C(C)C(=O)OC23CCCCC3)cc1OCC | -0.34
82 | C[C@H](CO)N1C[C@H](C)[C@@H](CN(C)C(=O)Nc2ccccc2)Oc2ccc(NC(=O)Cc3ccccc3)cc2C1=O | 0.43
83 | CCOC(=O)Cn1nc(/C=C/c2ccc(OC)cc2)ccc1=O | -1.75
84 | Cc1nn(C)c(NC(=O)c2ccccc2Cl)c1Br | -4.03
85 | Cc1nn(C(C)(C)C)c(NC(=O)c2ccc(Cl)cc2)c1Br | -3.55
86 | COc1cc(C)ccc1OCC(=O)Nc1ccccc1N1CCOCC1 | 0.365
87 | Cc1nnc(SCc2c(Cl)cccc2Cl)n(N)c1=O | -0.46
88 | Cc1ccccc1CSc1nnc(C)c(=O)n1N | 0.74
89 | O=C(CSc1nc(-c2ccco2)cc(C(F)(F)F)n1)NC1CCCC1 | -5.38
90 | Cc1nc2c(c(C)nn2-c2ccccc2)c(C)c1CCC(=O)Nc1ccc(CN2CCCC2)cc1 | 55.7
91 | Cc1ccc(CNC(=O)CCc2c(C)nc3c(c(C)nn3-c3ccc(C)cc3)c2C)cc1 | 0.88
92 | CCN(CC)S(=O)(=O)c1ccc(C(=O)N2CCN(CCN3C(=O)c4cccc5cccc(c45)C3=O)CC2)cc1 | -0.01
